Legend:
Assay in all cases: DAPPL (digital affinity profiling via proximity ligation, sequencing); 10 mM Tris-HCl pH 7.5, 50 mM NaCl, 1 mM DTT, 4% glycerol, room temperature, 30 min; GST-TFs on glutathione beads, 16-mer random dsDNA library, 0.1% formaldehyde crosslink after washing; high values mean tight binding
[1] = target: T1, FLI1 (Homo sapiens, UniProt Q01543 1-452); conditions: protein: recombinant; tags: N-terminal GST; dsDNA, one strand shown
T1 sequence: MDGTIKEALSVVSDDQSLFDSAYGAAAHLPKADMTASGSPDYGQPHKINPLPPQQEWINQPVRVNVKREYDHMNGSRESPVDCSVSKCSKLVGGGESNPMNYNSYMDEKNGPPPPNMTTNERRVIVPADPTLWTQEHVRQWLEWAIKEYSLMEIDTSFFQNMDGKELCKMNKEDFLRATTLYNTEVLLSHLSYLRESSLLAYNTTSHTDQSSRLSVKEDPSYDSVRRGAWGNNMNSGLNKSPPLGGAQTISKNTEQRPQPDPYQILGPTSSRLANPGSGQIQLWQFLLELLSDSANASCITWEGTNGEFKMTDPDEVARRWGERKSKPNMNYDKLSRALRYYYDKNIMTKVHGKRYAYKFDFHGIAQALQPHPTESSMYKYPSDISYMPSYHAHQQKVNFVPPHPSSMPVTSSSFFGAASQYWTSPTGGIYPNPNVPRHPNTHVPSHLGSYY
In short: (§1)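 After expression in yeast as GST fusions, human transcription factors were bound to glutathione beads, DNA-barcoded and mixed with a tag-only sample. The pools were incubated with 200 nmole of a 16-mer random double-stranded DNA library in Tris/NaCl/DTT/glycerol buffer (30 min, room temperature), washed and crosslinked with 0.1% formaldehyde. Proximity ligation with BsaI/T4 ligase ran for 1 h at 37 °C, before PCR amplification and sequencing on an Illumina NextSeq500. Binding signal is a hexamer's read frequency for a factor divided by its frequency for the tag-only sample.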

[2] = target: T2, GABPA (Homo sapiens, UniProt Q06546 1-454); conditions: protein: recombinant; tags: N-terminal GST; dsDNA, one strand shown
T2 sequence: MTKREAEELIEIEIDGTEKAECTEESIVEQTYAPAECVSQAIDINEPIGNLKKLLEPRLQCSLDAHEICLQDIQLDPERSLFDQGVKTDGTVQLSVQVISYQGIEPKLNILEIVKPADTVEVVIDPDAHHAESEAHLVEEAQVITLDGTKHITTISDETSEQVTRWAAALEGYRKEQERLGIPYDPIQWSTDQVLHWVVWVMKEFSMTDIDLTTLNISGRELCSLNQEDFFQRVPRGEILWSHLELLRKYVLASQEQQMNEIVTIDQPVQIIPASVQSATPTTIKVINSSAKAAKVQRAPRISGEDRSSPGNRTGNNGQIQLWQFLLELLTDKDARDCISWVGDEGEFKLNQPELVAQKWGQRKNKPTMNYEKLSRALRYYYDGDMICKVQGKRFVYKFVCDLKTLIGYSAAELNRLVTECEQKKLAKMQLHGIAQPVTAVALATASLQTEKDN
In short: as §1

[3] = target: ELF1 (Homo sapiens, UniProt P32519 1-619); conditions: protein: recombinant; tags: N-terminal GST; dsDNA, one strand shown
ELF1, sequence (P32519 whole entry): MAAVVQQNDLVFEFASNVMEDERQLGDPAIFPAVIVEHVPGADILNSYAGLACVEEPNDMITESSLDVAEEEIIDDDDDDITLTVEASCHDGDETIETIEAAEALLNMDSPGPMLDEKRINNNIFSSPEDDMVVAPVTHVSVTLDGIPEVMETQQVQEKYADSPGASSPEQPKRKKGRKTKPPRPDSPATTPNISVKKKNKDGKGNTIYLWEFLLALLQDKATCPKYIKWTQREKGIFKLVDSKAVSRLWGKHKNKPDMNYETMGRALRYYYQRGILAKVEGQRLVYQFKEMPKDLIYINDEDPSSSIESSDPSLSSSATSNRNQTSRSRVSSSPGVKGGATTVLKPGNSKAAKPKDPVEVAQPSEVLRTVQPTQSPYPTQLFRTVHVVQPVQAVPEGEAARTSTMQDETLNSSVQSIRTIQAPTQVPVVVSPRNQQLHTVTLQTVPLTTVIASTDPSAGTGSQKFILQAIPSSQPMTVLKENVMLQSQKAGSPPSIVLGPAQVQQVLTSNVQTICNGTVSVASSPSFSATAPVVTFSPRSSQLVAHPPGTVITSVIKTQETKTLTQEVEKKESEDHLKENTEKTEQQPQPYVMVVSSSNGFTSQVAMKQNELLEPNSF
In short: as §1

[4] = target: T3, EHF (Homo sapiens, UniProt Q9NZC4 1-300); conditions: protein: recombinant; tags: N-terminal GST; dsDNA, one strand shown
T3 sequence: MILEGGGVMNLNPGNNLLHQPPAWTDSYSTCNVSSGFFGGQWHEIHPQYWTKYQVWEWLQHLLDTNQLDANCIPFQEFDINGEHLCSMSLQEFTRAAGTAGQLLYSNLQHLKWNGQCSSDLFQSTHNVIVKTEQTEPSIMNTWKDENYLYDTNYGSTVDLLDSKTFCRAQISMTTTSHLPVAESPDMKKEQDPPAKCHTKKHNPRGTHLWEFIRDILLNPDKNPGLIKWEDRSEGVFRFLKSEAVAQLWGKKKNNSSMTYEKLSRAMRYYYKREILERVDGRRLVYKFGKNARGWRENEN
In short: as §1

[5] = target: SPIB (Homo sapiens, UniProt Q01892 1-262); conditions: protein: recombinant; tags: N-terminal GST; dsDNA, one strand shown
SPIB, sequence (Q01892 whole entry): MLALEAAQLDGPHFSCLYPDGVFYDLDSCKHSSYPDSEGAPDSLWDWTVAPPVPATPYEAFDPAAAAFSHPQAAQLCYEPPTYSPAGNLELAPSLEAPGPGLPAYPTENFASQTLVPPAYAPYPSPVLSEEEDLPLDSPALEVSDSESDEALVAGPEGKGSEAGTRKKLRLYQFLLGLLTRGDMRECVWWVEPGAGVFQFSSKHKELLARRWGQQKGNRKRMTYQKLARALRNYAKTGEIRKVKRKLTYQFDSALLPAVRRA
In short: as §1

[6] = target: T4, ELK3 (Homo sapiens, UniProt P41970 1-407); conditions: protein: recombinant; tags: N-terminal GST; dsDNA, one strand shown
T4 sequence: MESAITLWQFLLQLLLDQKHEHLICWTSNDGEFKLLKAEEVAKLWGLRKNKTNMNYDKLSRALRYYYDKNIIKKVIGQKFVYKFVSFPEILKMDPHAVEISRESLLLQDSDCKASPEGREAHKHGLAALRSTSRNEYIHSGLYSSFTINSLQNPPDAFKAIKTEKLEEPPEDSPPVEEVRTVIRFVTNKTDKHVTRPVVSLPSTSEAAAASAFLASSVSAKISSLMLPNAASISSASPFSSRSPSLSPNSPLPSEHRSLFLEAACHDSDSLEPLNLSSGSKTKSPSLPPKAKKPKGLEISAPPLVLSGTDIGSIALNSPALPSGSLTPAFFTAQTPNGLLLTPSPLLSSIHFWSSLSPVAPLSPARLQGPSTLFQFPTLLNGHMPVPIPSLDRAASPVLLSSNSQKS
In short: as §1

[7] = target: T5, FEV (Homo sapiens, UniProt Q99581 1-238); conditions: protein: recombinant; tags: N-terminal GST; dsDNA, one strand shown
T5 sequence: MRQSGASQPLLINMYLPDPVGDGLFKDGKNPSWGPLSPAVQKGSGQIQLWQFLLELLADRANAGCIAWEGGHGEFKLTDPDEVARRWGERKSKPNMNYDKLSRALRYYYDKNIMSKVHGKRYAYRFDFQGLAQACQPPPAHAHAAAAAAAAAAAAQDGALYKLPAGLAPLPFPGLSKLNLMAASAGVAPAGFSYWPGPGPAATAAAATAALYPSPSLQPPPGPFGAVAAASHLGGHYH
In short: as §1

[8] = target: ETV5 (Homo sapiens, UniProt P41161 1-510); conditions: protein: recombinant; tags: N-terminal GST; dsDNA, one strand shown
ETV5, sequence (P41161 whole entry): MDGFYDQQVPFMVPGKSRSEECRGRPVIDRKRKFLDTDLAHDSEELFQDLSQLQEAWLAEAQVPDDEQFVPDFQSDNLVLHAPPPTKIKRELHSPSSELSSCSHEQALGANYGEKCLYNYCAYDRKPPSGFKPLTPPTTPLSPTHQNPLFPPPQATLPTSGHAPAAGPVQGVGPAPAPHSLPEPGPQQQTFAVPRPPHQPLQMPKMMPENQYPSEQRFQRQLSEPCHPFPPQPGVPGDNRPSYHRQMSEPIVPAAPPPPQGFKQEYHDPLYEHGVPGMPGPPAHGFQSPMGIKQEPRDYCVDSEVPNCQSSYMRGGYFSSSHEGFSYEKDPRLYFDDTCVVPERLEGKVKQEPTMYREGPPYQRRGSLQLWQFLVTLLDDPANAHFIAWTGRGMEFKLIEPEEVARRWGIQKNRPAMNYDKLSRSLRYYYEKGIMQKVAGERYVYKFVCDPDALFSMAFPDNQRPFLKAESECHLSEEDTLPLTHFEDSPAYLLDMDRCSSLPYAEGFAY
In short: as §1

[9] = target: HSF1 (Homo sapiens, UniProt Q00613 1-529); conditions: protein: recombinant; tags: N-terminal GST; chain copies: 3; dsDNA, one strand shown
HSF1, sequence (Q00613 whole entry): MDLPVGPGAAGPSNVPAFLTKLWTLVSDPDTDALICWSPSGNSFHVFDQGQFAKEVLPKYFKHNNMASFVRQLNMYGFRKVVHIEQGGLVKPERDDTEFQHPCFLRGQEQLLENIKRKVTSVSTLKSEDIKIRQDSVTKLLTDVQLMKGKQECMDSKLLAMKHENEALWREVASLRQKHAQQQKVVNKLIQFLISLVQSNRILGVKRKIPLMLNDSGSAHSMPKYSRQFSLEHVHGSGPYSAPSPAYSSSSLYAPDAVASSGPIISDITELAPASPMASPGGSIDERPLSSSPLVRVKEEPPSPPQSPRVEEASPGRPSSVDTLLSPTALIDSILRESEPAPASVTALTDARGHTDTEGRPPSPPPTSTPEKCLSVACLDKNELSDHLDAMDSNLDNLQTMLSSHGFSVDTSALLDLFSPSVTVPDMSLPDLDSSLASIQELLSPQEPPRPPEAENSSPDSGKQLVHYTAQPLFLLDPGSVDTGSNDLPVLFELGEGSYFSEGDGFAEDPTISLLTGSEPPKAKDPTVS
In short: as §1

[10] = target: T6, SPIC (Homo sapiens, UniProt Q8N5J4 1-248); conditions: protein: recombinant; tags: N-terminal GST; dsDNA, one strand shown
T6 sequence: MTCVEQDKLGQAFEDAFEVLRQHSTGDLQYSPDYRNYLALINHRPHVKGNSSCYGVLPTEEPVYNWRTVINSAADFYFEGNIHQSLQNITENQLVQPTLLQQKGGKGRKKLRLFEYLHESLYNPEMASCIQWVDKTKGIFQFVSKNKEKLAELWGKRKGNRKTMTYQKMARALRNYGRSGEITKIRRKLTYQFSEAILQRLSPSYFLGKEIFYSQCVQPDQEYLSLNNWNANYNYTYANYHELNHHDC
In short: as §1

[11] = target: T7, ELK4 (Homo sapiens, UniProt P28324-2 1-405); conditions: protein: recombinant; tags: N-terminal GST; dsDNA, one strand shown
T7 sequence: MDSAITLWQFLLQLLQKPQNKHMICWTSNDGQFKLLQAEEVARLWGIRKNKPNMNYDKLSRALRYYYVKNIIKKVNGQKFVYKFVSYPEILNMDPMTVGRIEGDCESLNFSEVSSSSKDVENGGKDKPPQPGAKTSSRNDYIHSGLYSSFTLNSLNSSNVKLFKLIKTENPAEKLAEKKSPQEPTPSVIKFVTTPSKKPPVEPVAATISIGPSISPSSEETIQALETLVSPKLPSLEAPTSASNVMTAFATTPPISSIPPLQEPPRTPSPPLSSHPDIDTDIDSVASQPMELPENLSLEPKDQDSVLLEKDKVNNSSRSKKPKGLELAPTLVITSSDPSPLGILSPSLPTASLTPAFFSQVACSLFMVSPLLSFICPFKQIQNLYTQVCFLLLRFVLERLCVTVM
In short: as §1

[12] = target: T8, ETV2 (Homo sapiens, UniProt O00321 1-342); conditions: protein: recombinant; tags: N-terminal GST; dsDNA, one strand shown
T8 sequence: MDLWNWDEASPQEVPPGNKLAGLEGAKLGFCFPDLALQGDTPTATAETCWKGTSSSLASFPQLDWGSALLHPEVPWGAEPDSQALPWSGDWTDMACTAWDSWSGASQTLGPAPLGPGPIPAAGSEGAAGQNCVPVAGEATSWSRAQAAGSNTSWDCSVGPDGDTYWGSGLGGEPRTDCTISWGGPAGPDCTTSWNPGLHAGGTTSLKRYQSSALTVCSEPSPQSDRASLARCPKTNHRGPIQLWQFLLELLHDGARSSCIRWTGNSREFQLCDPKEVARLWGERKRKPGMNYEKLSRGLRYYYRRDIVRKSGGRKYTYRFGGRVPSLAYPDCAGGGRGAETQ
In short: as §1

[13] = target: T9, ELF3 (Homo sapiens, UniProt P78545 1-371); conditions: protein: recombinant; tags: N-terminal GST; dsDNA, one strand shown
T9 sequence: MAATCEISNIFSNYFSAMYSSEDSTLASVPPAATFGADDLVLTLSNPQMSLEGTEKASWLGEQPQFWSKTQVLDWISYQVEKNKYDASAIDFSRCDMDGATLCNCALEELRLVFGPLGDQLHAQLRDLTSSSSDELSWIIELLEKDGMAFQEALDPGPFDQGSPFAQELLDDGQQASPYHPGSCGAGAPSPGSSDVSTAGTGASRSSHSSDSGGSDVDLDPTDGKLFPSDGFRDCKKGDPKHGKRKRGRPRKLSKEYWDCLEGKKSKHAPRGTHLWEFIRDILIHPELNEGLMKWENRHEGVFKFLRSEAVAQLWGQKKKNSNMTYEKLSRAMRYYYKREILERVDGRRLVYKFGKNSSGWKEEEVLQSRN
In short: as §1

[14] = target: CRX (Homo sapiens, UniProt O43186 1-299); conditions: protein: recombinant; tags: N-terminal GST; dsDNA, one strand shown
CRX, sequence (O43186 whole entry): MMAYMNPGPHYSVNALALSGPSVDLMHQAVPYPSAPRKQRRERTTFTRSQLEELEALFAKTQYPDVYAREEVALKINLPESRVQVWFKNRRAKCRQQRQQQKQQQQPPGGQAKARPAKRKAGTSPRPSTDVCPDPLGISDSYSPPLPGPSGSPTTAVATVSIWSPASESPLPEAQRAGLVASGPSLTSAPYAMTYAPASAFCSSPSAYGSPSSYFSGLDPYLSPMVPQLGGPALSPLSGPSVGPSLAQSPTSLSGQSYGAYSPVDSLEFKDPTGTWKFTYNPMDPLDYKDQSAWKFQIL
In short: as §1

[15] = target: SPI1 (Homo sapiens, UniProt P17947 1-270); conditions: protein: recombinant; tags: N-terminal GST; dsDNA, one strand shown
In short: as §1

[16] = target: ELF4 (Homo sapiens, UniProt Q99607 1-663); conditions: protein: recombinant; tags: N-terminal GST; dsDNA, one strand shown
ELF4, sequence (Q99607 whole entry): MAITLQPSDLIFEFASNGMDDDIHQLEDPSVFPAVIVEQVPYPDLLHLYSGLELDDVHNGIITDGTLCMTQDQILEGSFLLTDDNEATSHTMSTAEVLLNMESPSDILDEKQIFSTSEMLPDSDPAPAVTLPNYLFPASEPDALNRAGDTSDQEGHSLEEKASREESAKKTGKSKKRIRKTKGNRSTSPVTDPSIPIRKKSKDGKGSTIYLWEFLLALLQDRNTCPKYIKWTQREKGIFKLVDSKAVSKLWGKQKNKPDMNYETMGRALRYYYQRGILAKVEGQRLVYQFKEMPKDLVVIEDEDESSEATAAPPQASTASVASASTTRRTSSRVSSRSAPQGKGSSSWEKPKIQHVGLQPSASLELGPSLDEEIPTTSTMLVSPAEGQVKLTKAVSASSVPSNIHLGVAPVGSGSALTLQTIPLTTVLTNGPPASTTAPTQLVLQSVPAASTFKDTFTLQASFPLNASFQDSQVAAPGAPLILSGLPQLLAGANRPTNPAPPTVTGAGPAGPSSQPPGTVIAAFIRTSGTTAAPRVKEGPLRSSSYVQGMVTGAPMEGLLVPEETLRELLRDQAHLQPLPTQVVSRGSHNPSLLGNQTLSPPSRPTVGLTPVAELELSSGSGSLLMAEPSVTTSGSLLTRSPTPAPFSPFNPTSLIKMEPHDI
In short: as §1

[17] = target: T10, ERG (Homo sapiens, UniProt P11308 1-479); conditions: protein: recombinant; tags: N-terminal GST; dsDNA, one strand shown
T10 sequence: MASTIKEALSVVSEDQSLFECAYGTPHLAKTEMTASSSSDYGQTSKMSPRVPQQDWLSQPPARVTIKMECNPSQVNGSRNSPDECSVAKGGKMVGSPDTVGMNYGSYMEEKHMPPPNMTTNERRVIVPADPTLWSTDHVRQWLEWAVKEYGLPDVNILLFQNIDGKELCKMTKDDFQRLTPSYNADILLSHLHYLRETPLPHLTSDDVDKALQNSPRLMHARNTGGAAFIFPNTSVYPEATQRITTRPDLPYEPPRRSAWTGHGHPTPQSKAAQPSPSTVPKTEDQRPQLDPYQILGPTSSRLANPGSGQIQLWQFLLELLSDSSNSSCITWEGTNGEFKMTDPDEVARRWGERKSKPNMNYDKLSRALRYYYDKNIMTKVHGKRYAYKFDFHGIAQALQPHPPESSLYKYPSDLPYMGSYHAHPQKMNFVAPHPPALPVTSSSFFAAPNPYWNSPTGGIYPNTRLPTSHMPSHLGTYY
In short: as §1

Sequence	binding signal [1]	binding signal [2]	binding signal [3]	binding signal [4]	binding signal [5]	binding signal [6]	binding signal [7]	binding signal [8]	binding signal [9]	binding signal [10]	binding signal [11]	binding signal [12]	binding signal [13]	binding signal [14]	binding signal [15]	binding signal [16]	binding signal [17]
AAGGCT	1.03 fold enrichment (6-mer frequency, TF over GST control)	1.12 fold enrichment (6-mer frequency, TF over GST control)	1.1 fold enrichment (6-mer frequency, TF over GST control)	1.02 fold enrichment (6-mer frequency, TF over GST control)	1.01 fold enrichment (6-mer frequency, TF over GST control)	1.1 fold enrichment (6-mer frequency, TF over GST control)	1.05 fold enrichment (6-mer frequency, TF over GST control)	1.01 fold enrichment (6-mer frequency, TF over GST control)	1.1 fold enrichment (6-mer frequency, TF over GST control)	1.06 fold enrichment (6-mer frequency, TF over GST control)	1 fold enrichment (6-mer frequency, TF over GST control)	1.15 fold enrichment (6-mer frequency, TF over GST control)	1.02 fold enrichment (6-mer frequency, TF over GST control)	1.43 fold enrichment (6-mer frequency, TF over GST control)	–	–	–
TTTAGT	1.13 fold enrichment (6-mer frequency, TF over GST control)	1.11 fold enrichment (6-mer frequency, TF over GST control)	1.11 fold enrichment (6-mer frequency, TF over GST control)	–	1.12 fold enrichment (6-mer frequency, TF over GST control)	1.11 fold enrichment (6-mer frequency, TF over GST control)	–	1.04 fold enrichment (6-mer frequency, TF over GST control)	1.2 fold enrichment (6-mer frequency, TF over GST control)	1.15 fold enrichment (6-mer frequency, TF over GST control)	–	1.23 fold enrichment (6-mer frequency, TF over GST control)	1.04 fold enrichment (6-mer frequency, TF over GST control)	1.55 fold enrichment (6-mer frequency, TF over GST control)	1.07 fold enrichment (6-mer frequency, TF over GST control)	1.04 fold enrichment (6-mer frequency, TF over GST control)	–
TGGATT	1.02 fold enrichment (6-mer frequency, TF over GST control)	–	–	–	1.05 fold enrichment (6-mer frequency, TF over GST control)	–	–	1.06 fold enrichment (6-mer frequency, TF over GST control)	1.85 fold enrichment (6-mer frequency, TF over GST control)	1.07 fold enrichment (6-mer frequency, TF over GST control)	1.11 fold enrichment (6-mer frequency, TF over GST control)	–	–	2.46 fold enrichment (6-mer frequency, TF over GST control)	1.02 fold enrichment (6-mer frequency, TF over GST control)	–	1.05 fold enrichment (6-mer frequency, TF over GST control)
